Inconclusive results are not listed. Where a call stands in place of a potency, no number is given. A number with no mark means an inactive call. The source made the active and inactive calls. Calls follow the shape of the full dose curve.

A short description of the assay: p53 small molecule agonists, cell-based qHTS assay with human liver microsomes: qHTS cell viability counter screen (AID 1963579). Also: nearly all actives have a fitted effect of over 45% in size. Conditions: p53RE-bla HCT-116 viability, ATP luminescence, 16 h, HLM; series mostly up to 66 µM. From the text:
National Center for Advancing Translational Sciences [NCATS]
Division of Preclinical Innovation [DPI]
U.S. Environmental Protection Agency [EPA]
National Institutes of Environmental Health Sciences [NIEHS]
National Toxicology Program [NTP]
U.S. Food and Drug Administration [FDA]
p53, a tumor suppressor protein, is activated following cellular insult, including DNA damage and other cellular stresses. The activation of p53 regulates cell fate by inducing DNA repair, cell cycle arrest, apoptosis, or cellular senescence. The activation of p53, therefore, is a good indicator of DNA damage and other cellular stresses. […] The activation of the reporter gene under culture conditions can be detected by fluorescence intensity. This cell line was used to screen the Tox21 10K compound library in the condition of presence of human liver microsomes and to identify agonists that activate the p53 signaling pathway after in vitro metabolic activation (Ooka et al., Archive of Toxicology 96:1975-1987, 2022).
Tox21 Assay Protocol Summary:
The p53RE-bla cells were dispensed at 4,000cells/3ul/well in 1536-well black-clear bottom plates. After the assay plates were incubated at 37 C, 5% CO2 incubator for 5 hours, 23 nL of compounds dissolved in DMSO, positive controls or DMSO only was transferred to the assay plate. Following compound addition, 3 uL of human liver microsomes (XenoTech, Kansas City, KS) at final concentration of 0.5 mg/mL and 1uL of B-Nicotinamide adenine dinucleotide 2'-phosphate (NADPH) at final concentration of 0.5 mg/mL were transferred to the assay plate. The plates were incubated at 37 C for 16 hours. 1 uL of LiveBLAzer detection mixture was added to each well and the plates were incubated at room temperature in the dark for 2 h. Fluorescence intensity at 460 and 530 nm emission and 405 nm excitation were measured by an Envision plate reader. For cell viability readout that measures cytotoxicity, 4 ul/well of CellTiter-Glo reagent was added into the assay plates using a Flying Reagent Dispenser. After 30 min incubation at room temperature, the luminescence intensity in the plates was measured using a ViewLux plate reader.
As to `Oc1ccccc1F`, the Potency entry was “inactive”.

With `C(=C(c1ccccc1)c1ccccc1)c1ccccc1`, the Potency result is “inactive”. The same measure, in the same setting: for `Cc1ccccc1Br` the value was “inactive”; for `CCCCCCCC/C=C\CCCCCCCC(=O)OCCOC(=O)CCCCCCC/C=C\CCCCCCCC`, “inactive”. The same measure, in the same setting: for `Cc1cc(C(C#N)c2ccc(Cl)cc2)c(Cl)cc1NC(=O)c1cc(I)cc(I)c1O` (stereo not given) the value was “inactive”; for `CC(=O)Nc1ccc(OC(=O)c2ccccc2OC(C)=O)cc1`, “inactive”.

As for `OCC1CC=CCC1` (stereo not given), the Potency entry is “inactive”. The same measure, in the same setting: for `C=C1CCC2CC1C2(C)C` (stereo not given) the value was “inactive”. On the same count and under the same terms, with `CC(=O)OCC(=O)[C@H]1CC[C@H]2[C@@H]3CCC4=CC(=O)CC[C@]4(C)[C@H]3CC[C@]12C` the entry was “inactive”; with `CCCCCCCCCCCCC1CO1` (stereo not given), “inactive”. Same read-out and setting: for `O=C(/C=C/c1ccccc1)OCCc1ccccc1` the value was “inactive”; for `C=CCN(CC=C)CC=C`, “inactive”; for `COc1ccnc2c1CCCCC2S(=O)c1nc2ccccc2[nH]1` (stereo not given), “inactive”. As to `O=C1NC(=O)c2cc([N+](=O)[O-])ccc21`, the Potency entry is “inactive”. Same read-out and setting: for `CCCCNc1cc(C(=O)O)cc(S(N)(=O)=O)c1Oc1ccccc1` the value was “inactive”; for `OCCCCCO`, “inactive”. Same read-out and setting: for `CCC[C@@H]1C[C@@H](C(=O)N[C@@H]([C@H]2O[C@H](SC)[C@H](O)[C@@H](O)[C@H]2O)[C@@H](C)O)N(C)C1` the value was “inactive”. Same read-out and setting: with `C/C(C=O)=C\c1ccccc1` the entry was “inactive”. On to `CCCCN(CCCC)CCC(O)c1cc2c(Cl)cc(Cl)cc2c2cc(C(F)(F)F)ccc12` (stereo not given), for which the Potency result is “inactive”. Still for that read-out and setting: with `C/C=C/C=C/C=O` the entry was “inactive”. On to `Cc1c(Nc2ncccc2C(=O)O)cccc1C(F)(F)F`, for which the Potency entry was “inactive”. On the same count and under the same terms, for `CC(C(=O)O)c1ccc2c(c1)[nH]c1ccc(Cl)cc12` (stereo not given) the value was “inactive”; for `Cc1cccc(C)c1NC(=O)CN(CC(=O)O)CC(=O)O`, “inactive”; for `Clc1cc(Cl)c2c(c1)N=C1CCCCCN1C2`, “inactive”. Same read-out and setting: for `COc1cc(C)nc(-n2nc(C)cc2OC)n1` the value was “inactive”; for `O=C(NO)C1(NS(=O)(=O)c2ccc(Oc3ccc(F)cc3)cc2)CCOCC1`, “inactive”. As for `COC=O`, the activity change, negative = cytotoxicity was -1.32% [at 5.99 µM]. Consider `CCCCCc1ccc(O)cc1`, for which the Potency result is “inactive”. The same measure, in the same setting: with `CCN(CC)c1ccc(C(=C2C=CC(=[N+](CC)CC)C=C2)c2cc(S(=O)(=O)O)ccc2S(=O)(=O)[O-])cc1` the entry was “inactive”; with `C[C@H]1C[C@H]2[C@@H]3CCC4=CC(=O)C=C[C@]4(C)[C@@]3(Cl)[C@@H](O)C[C@]2(C)[C@@]1(O)C(=O)CO`, “inactive”; with `C/C=C/C=C/CO`, “inactive”. On the same count and under the same terms, for `C1CCC(C(CC2CCCCN2)C2CCCCC2)CC1` (stereo not given) the value was “inactive”; for `CC(C)=CC(C)(C)C`, “inactive”; for `CC(C)(COC(=O)c1ccccc1)COC(=O)c1ccccc1`, “inactive”. Same read-out and setting: with `Nc1nc(Cl)nc2c1ncn2[C@H]1C[C@H](O)[C@@H](CO)O1` the entry was “inactive”; with `NNc1nc(-c2ccc(N)cc2)cs1`, “inactive”.

Take `CC(=O)C(=O)CC(C)C`: the Potency result is “inactive”.

Turning to `O=C1CC[C@@H](C(=O)O)N1`, the Potency entry was “inactive”. Same read-out and setting: with `CC1=NN(c2cc(S(=O)(=O)O)ccc2Cl)C(=O)C1N=Nc1ccccc1` (stereo not given) the entry was “inactive”. On the same count and under the same terms, with `O=C(NS(=O)(=O)/C=C/c1cccs1)c1ccc(F)cc1Br` the entry was “inactive”.

Source of the values: PubChem BioAssay (Tox21).
